Measured values as given in article PMC7862700, “An all-to-all approach to the identification of sequence-specific readers for epigenetic DNA modifications on cytosine”.

Tests used:
Assay in all cases: DAPPL (digital affinity profiling via proximity ligation, sequencing); 10 mM Tris-HCl pH 7.5, 50 mM NaCl, 1 mM DTT, 4% glycerol, room temperature, 30 min; GST-TFs on glutathione beads, 16-mer random dsDNA library, 0.1% formaldehyde crosslink after washing; high values mean tight binding
Settings in all cases: protein: recombinant; tags: N-terminal GST; dsDNA, one strand shown
FLI1 = target: T1, FLI1 (Homo sapiens, UniProt Q01543 1-452)
T1 sequence: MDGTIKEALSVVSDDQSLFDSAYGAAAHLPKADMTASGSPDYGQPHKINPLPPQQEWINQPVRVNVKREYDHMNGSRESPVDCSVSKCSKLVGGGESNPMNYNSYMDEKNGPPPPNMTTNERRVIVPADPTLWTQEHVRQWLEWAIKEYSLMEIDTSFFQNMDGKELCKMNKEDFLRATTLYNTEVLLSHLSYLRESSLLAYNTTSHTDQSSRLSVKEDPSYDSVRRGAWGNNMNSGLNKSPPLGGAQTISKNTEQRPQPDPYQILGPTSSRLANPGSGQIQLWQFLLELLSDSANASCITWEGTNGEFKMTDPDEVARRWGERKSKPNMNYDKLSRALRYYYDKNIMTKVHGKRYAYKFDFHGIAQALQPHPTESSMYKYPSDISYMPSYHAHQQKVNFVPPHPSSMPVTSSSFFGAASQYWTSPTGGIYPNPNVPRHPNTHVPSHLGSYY
In short: (§1)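 Sequencing on an Illumina NextSeq500 followed washing, crosslinking with 0.1% formaldehyde, proximity ligation (BsaI/T4 ligase, 1 h, 37 °C) and PCR amplification of pools that had been incubated for 30 min at room temperature with 200 nmole of a random double-stranded 16-mer DNA library in Tris/NaCl/DTT/glycerol buffer. Each pool held DNA-barcoded human transcription factors, expressed in yeast as GST fusions and captured on glutathione beads, plus a tag-only sample. Binding signal is a hexamer's read frequency for a factor divided by its frequency in the tag-only sample.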

ELK1 = target: T2, ELK1 (Homo sapiens, UniProt P19419 1-428)
T2 sequence: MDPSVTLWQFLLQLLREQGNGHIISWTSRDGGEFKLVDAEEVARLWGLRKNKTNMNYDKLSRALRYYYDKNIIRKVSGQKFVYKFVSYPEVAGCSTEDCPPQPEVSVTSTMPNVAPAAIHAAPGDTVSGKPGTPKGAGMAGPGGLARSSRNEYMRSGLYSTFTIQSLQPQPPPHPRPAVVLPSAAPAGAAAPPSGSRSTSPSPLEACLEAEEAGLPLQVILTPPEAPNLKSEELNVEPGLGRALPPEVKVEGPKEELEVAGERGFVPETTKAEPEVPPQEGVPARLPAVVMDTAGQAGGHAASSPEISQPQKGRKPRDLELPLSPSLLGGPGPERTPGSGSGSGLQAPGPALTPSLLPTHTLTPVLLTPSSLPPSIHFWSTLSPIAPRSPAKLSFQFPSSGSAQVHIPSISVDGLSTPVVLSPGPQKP
In short: as §1

GABPA = target: T3, GABPA (Homo sapiens, UniProt Q06546 1-454)
T3 sequence: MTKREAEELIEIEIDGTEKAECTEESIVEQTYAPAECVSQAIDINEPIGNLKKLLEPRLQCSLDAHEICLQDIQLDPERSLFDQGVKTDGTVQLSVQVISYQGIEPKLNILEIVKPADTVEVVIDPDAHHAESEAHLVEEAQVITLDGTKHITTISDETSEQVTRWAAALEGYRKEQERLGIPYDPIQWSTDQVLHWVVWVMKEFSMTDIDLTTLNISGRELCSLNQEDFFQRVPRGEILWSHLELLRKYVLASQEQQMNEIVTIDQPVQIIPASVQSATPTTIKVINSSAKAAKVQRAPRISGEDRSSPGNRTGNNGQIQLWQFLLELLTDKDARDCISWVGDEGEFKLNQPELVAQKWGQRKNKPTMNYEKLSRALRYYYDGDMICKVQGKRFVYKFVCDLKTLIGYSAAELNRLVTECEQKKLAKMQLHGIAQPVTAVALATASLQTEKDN
In short: as §1

ERG = target: T4, ERG (Homo sapiens, UniProt P11308 1-479)
T4 sequence: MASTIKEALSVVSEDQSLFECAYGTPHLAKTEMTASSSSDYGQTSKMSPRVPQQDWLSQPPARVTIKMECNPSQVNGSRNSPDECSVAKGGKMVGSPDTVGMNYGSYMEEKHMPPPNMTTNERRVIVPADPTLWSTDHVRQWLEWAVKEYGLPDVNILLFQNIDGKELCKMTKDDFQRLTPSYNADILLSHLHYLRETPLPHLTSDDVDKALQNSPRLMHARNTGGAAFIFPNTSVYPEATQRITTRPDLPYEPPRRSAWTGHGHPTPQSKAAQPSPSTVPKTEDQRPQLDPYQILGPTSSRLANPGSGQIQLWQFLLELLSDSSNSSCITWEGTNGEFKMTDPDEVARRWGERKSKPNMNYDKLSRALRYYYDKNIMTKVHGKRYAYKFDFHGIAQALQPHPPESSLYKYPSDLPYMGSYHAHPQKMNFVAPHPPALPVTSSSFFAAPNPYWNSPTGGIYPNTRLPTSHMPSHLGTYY
In short: as §1

ELF1 = ELF1 (Homo sapiens, UniProt P32519 1-619)
In short: as §1

EHF = target: T5, EHF (Homo sapiens, UniProt Q9NZC4 1-300)
T5 sequence: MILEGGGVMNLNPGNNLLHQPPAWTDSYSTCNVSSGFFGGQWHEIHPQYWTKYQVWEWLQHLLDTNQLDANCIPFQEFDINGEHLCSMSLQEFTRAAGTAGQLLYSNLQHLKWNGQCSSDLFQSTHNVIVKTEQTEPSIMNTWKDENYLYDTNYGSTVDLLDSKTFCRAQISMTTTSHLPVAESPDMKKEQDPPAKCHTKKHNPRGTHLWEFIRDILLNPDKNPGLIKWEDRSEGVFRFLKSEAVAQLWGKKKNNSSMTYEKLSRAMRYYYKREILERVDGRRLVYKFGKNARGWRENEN
In short: as §1

SPI1 = SPI1 (Homo sapiens, UniProt P17947 1-270)
In short: as §1

SPIB = SPIB (Homo sapiens, UniProt Q01892 1-262)
In short: as §1

ELK3 = target: T6, ELK3 (Homo sapiens, UniProt P41970 1-407)
T6 sequence: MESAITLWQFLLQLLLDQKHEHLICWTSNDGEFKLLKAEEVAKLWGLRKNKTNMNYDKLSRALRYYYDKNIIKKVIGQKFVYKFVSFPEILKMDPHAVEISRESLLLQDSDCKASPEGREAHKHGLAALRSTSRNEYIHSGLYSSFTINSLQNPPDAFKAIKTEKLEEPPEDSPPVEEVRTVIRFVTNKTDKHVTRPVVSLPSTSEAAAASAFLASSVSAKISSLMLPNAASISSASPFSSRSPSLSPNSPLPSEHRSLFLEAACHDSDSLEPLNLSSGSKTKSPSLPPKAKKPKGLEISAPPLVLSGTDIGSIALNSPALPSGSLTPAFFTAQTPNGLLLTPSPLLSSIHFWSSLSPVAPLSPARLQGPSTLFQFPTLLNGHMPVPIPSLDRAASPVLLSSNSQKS
In short: as §1

ELF1, sequence (P32519 whole entry): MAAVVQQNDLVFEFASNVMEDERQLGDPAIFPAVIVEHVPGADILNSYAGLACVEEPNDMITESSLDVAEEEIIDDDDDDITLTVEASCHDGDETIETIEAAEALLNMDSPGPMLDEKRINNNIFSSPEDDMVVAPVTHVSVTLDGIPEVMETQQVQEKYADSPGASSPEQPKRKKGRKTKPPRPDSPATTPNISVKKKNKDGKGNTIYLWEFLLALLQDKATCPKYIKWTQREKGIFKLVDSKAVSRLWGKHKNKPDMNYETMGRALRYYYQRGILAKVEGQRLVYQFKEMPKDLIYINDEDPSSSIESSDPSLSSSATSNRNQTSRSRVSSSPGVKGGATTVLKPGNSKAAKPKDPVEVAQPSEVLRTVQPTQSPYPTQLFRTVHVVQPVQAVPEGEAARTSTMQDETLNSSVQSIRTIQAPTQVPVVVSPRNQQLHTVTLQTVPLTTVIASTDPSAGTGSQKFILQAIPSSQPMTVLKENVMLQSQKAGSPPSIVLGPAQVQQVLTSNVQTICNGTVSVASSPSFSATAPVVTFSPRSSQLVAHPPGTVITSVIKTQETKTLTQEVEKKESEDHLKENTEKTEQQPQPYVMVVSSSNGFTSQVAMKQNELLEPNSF
SPIB, sequence (Q01892 whole entry): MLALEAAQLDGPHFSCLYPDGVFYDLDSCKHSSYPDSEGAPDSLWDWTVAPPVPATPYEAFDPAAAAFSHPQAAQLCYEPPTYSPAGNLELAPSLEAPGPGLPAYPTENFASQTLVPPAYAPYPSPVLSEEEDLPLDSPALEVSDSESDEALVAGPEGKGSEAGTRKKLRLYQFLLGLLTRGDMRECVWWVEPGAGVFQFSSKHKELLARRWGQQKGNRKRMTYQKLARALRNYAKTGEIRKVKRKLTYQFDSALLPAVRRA

| Sequence | binding signal (FLI1) | binding signal (ELK1) | binding signal (GABPA) | binding signal (ERG) | binding signal (ELF1) | binding signal (EHF) | binding signal (SPI1) | binding signal (SPIB) | binding signal (ELK3) |
| --- | --- | --- | --- | --- | --- | --- | --- | --- | --- |
| TCTGCT | 1.26 fold enrichment (6-mer frequency, TF over GST control) | 1.3 fold enrichment (6-mer frequency, TF over GST control) | 1.33 fold enrichment (6-mer frequency, TF over GST control) | 1.22 fold enrichment (6-mer frequency, TF over GST control) | 1.45 fold enrichment (6-mer frequency, TF over GST control) | 1.55 fold enrichment (6-mer frequency, TF over GST control) | 1.27 fold enrichment (6-mer frequency, TF over GST control) | 1.22 fold enrichment (6-mer frequency, TF over GST control) | 1.2 fold enrichment (6-mer frequency, TF over GST control) |
| TATGTT | 1.25 fold enrichment (6-mer frequency, TF over GST control) | 1.23 fold enrichment (6-mer frequency, TF over GST control) | 1.22 fold enrichment (6-mer frequency, TF over GST control) | 1.19 fold enrichment (6-mer frequency, TF over GST control) | 1.23 fold enrichment (6-mer frequency, TF over GST control) | 1.23 fold enrichment (6-mer frequency, TF over GST control) | 1.2 fold enrichment (6-mer frequency, TF over GST control) | 1.12 fold enrichment (6-mer frequency, TF over GST control) | 1.19 fold enrichment (6-mer frequency, TF over GST control) |
| TTCTCC | 1.42 fold enrichment (6-mer frequency, TF over GST control) | 1.45 fold enrichment (6-mer frequency, TF over GST control) | 1.6 fold enrichment (6-mer frequency, TF over GST control) | 1.43 fold enrichment (6-mer frequency, TF over GST control) | 1.56 fold enrichment (6-mer frequency, TF over GST control) | 1.62 fold enrichment (6-mer frequency, TF over GST control) | 1.63 fold enrichment (6-mer frequency, TF over GST control) | 1.61 fold enrichment (6-mer frequency, TF over GST control) | 1.6 fold enrichment (6-mer frequency, TF over GST control) |
| ATCGAA | 1.11 fold enrichment (6-mer frequency, TF over GST control) | 1.12 fold enrichment (6-mer frequency, TF over GST control) | 1.1 fold enrichment (6-mer frequency, TF over GST control) | 1.1 fold enrichment (6-mer frequency, TF over GST control) | 1.14 fold enrichment (6-mer frequency, TF over GST control) | 1.16 fold enrichment (6-mer frequency, TF over GST control) | 1.13 fold enrichment (6-mer frequency, TF over GST control) | 1.18 fold enrichment (6-mer frequency, TF over GST control) | 1.08 fold enrichment (6-mer frequency, TF over GST control) |
| ACTACG | 1.33 fold enrichment (6-mer frequency, TF over GST control) | 1.28 fold enrichment (6-mer frequency, TF over GST control) | 1.32 fold enrichment (6-mer frequency, TF over GST control) | 1.24 fold enrichment (6-mer frequency, TF over GST control) | 1.34 fold enrichment (6-mer frequency, TF over GST control) | 1.36 fold enrichment (6-mer frequency, TF over GST control) | 1.26 fold enrichment (6-mer frequency, TF over GST control) | 1.47 fold enrichment (6-mer frequency, TF over GST control) | 1.32 fold enrichment (6-mer frequency, TF over GST control) |
| TCCTCG | 1.6 fold enrichment (6-mer frequency, TF over GST control) | 1.33 fold enrichment (6-mer frequency, TF over GST control) | 1.47 fold enrichment (6-mer frequency, TF over GST control) | 1.42 fold enrichment (6-mer frequency, TF over GST control) | 1.47 fold enrichment (6-mer frequency, TF over GST control) | 1.56 fold enrichment (6-mer frequency, TF over GST control) | 1.46 fold enrichment (6-mer frequency, TF over GST control) | 1.32 fold enrichment (6-mer frequency, TF over GST control) | 1.49 fold enrichment (6-mer frequency, TF over GST control) |
| GTAAAC | 1.16 fold enrichment (6-mer frequency, TF over GST control) | 1.26 fold enrichment (6-mer frequency, TF over GST control) | 1.26 fold enrichment (6-mer frequency, TF over GST control) | 1.19 fold enrichment (6-mer frequency, TF over GST control) | 1.17 fold enrichment (6-mer frequency, TF over GST control) | 1.25 fold enrichment (6-mer frequency, TF over GST control) | 1.25 fold enrichment (6-mer frequency, TF over GST control) | 1.25 fold enrichment (6-mer frequency, TF over GST control) | 1.25 fold enrichment (6-mer frequency, TF over GST control) |
| TAGTTC | 1.47 fold enrichment (6-mer frequency, TF over GST control) | 1.41 fold enrichment (6-mer frequency, TF over GST control) | 1.28 fold enrichment (6-mer frequency, TF over GST control) | 1.45 fold enrichment (6-mer frequency, TF over GST control) | 1.37 fold enrichment (6-mer frequency, TF over GST control) | 1.3 fold enrichment (6-mer frequency, TF over GST control) | 1.43 fold enrichment (6-mer frequency, TF over GST control) | 1.51 fold enrichment (6-mer frequency, TF over GST control) | 1.15 fold enrichment (6-mer frequency, TF over GST control) |
